Drawing on PubChem BioAssay, this text covers composite z-score and z-score for 14 compounds.

The source made the active and inactive calls. Unless noted, how the calls were made is not given here.

Assay [1] has as its system Wnt5a (protein binding on small-molecule microarray). In words: small molecules binding Wnt5a protein – biophysical, small-molecule microarray, 635/667 nm fluorescence, primary screen (AID 1142).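 Further: fluorescence read at 667 nm with signal to noise per printed feature.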 The conditions noted are these: 635 nm fluorescence, higher = more signal.
Assay [2] can be described thus: ATP-based viability of Huh7 replicon cells – cell-based, CellTiter-Glo luminescence, basal, 48 h, cytotoxicity control for HCV replication inhibitor project, primary screen (AID 1143).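 Further: Huh7 hepatoma cells carrying a hepatitis C replication reporter with no stimulus; test concentration not given here.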 Particulars: higher = more signal, called active from +8 up or from −8 down. For orientation: Replicon systems follow genome replication, usually without infectious particles.
Assay [3] can be described thus: Pseudomonas biofilm growth suppression – PAO1 strain, BacTiter-Glo luminescence, LB-PBS, primary screen (AID 1144). Particulars: P. aeruginosa PAO1 biofilm, 12 h, higher = more signal.
The nature of assay [4]: basal CRE-LacZ reporter activity in PC12 – cell-based, unstimulated, primary screen (AID 1145). Particulars: no forskolin, luminescence, 4.5 h, higher = more signal, called active from +8 up or from −8 down.
Assay [5] is described as follows: forskolin-driven CRE-LacZ activity in PC12 – cell-based, CRE-LacZ reporter, forskolin-stimulated, primary screen (AID 1146).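 Further: PC12 cells with 6xCRE LacZ reporter stimulated by forskolin 10 µM; beta-galactosidase reporter signal reflecting CREB driven transcription.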 Particulars: luminescence, 4.5 h, higher = more signal, called active from +8 up or from −8 down.
Assay [6] deals with Streptavidin (Streptomyces avidinii) (UniProt P22629). In words: compounds binding control protein streptavidin – biophysical, small-molecule microarray, 635/667 nm fluorescence, artefact control for SMM compound annotation, primary screen (AID 1147).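 Further: signal reflects streptavidin binding to arrayed compounds as a control protein.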 Particulars: higher = more signal.
Assay [7] in a line: probe aInhba binding on compound microarray – biochemical, small-molecule microarray, 635/667 nm fluorescence, primary screen (AID 1148).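 Further: score merges 667nm spot fluorescence with signal-to-noise for antibody binding to printed compounds.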 The conditions noted are these: higher = more signal.
Assay [8] deals with Torsin-1A (Homo sapiens) (UniProt O14656). Kind of assay: TOR1A wild-type binding on microarray – cell lysate, small-molecule microarray, lysate, 635/667 nm, primary screen (AID 1149). Particulars: COS7 hTOR1A-WT lysate, 635 nm fluorescence, higher = more signal.
The target is the same in assay [9]. Kind of assay: torsin A mutant lysate binding on microarrays – cell lysate, small-molecule microarray, COS7 lysate, 635/667 nm fluorescence, primary screen (AID 1150).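 Further: score pools 667 nm emission and signal to noise measuring lysate protein binding.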 The conditions noted are these: COS7 hTOR1A mutant lysate, 635 nm fluorescence, higher = more signal.
The subject of assay [10] is Sonic hedgehog protein (Shh). In words: Sonic hedgehog microarray binding compounds – biochemical, small-molecule microarray, 635/667 nm fluorescence, primary screen (AID 1151).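 Further: Shh protein binding to compounds spotted on small-molecule microarray slides; score combines spot fluorescence intensity with signal-to-noise across triplicate slides.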 The conditions noted are these: 635 nm fluorescence, higher = more signal.

Chain of Torsin-1A (Homo sapiens) (O14656 whole entry, looked up): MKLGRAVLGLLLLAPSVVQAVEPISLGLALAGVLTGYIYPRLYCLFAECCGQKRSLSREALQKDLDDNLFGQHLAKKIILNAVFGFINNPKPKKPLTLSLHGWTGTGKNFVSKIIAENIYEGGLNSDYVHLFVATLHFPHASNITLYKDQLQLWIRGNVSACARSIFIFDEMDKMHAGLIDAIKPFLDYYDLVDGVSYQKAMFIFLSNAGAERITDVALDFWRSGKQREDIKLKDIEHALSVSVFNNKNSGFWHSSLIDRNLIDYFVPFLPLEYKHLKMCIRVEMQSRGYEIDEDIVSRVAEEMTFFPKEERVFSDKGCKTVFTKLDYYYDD
Chain of Streptavidin (Streptomyces avidinii) (P22629 whole entry, looked up): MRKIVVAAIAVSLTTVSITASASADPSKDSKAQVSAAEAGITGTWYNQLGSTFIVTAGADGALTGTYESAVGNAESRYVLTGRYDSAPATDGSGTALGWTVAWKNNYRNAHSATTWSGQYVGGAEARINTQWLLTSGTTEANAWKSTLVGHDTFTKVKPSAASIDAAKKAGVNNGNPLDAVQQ

For `CN(C)C(=O)[C@@]1(CCC(=O)OC(C)(C)C)N=C(c2ccc(OCCCO)cc2)O[C@H]1c1ccccc1CN=[N+]=[N-]`, the composite z-score is 0.281 in [1]; 0.457 in assay [6]; 0.0857 in assay [7]; 0.946 in the assay with Torsin-1A (Homo sapiens) [8]; 1.99 with Torsin-1A (Homo sapiens) [9]; -0.733 in assay [10]. The z-score in assay [2] was -0.292 (inactive); in [3] it was -0.0794 (inactive); in assay [4], 0.148 (inactive); in assay [5], 0.27 (inactive).
For `COc1ccc([Si](C)(C)[C@H]2[C@H](CCO)O[C@@]3(C(=O)N(Cc4ccccc4)c4ccc(N5CCOC5=O)cc43)[C@@H]2C)cc1`, the composite z-score was 0.0771 in [1]; 1 in assay [6]; 0.0756 in assay [7]; -0.112 in the assay with Torsin-1A (Homo sapiens) [8]; -0.12 in the assay with Torsin-1A (Homo sapiens) [9]; 1.16 in assay [10]. The z-score was -4.87 (inactive) in assay [2], -0.521 (inactive) in [3], 2.11 (inactive) in assay [4] and -0.726 (inactive) in [5].
For the compound `COCCCNC(=O)[C@@]1(Sc2ccc(C)cc2)CC(=O)N(C(C)C)[C@@H]1c1ccc(CO)cc1I`, the composite z-score is -0.0469 in assay [1]; -0.671 in [6]; -0.0762 in [7]; 0.154 with Torsin-1A (Homo sapiens) [8]; 1.18 with Torsin-1A (Homo sapiens) [9]; -0.005 in [10]. The z-score in assay [2] is -4.86 (inactive); in assay [3], -0.96 (inactive); in [4], 0.0655 (inactive); in assay [5], 1.35 (inactive).
As for `CC(C)C[C@@H]1NC(=O)[C@@H]2C[C@H](C(=O)NCCCCCC[N+](C)(C)C)[C@H](c3cccc(OCCO)c3)N2C1=O`, the composite z-score was -0.391 in assay [1]; -0.665 in [6]; -0.128 in assay [7]; -0.153 with Torsin-1A (Homo sapiens) [8]; 0.393 in the assay with Torsin-1A (Homo sapiens) [9]; 1.46 in assay [10]. The z-score is -0.351 (inactive) in assay [2], -0.226 (inactive) in [3], -0.943 (inactive) in [4] and -0.153 (inactive) in [5].
Turning to `COCCCNC(=O)[C@@]1(c2ccc([N+](=O)[O-])cc2)CC(=O)N(C(C)C)[C@@H]1c1ccc(CO)cc1`, the composite z-score in [1] is 0.0039; in assay [6] it was -0.934; in assay [7] it was 0.315; with Torsin-1A (Homo sapiens) [8], 0.722; with Torsin-1A (Homo sapiens) [9] it was 1.05; in [10], 0.0776. Moreover, the z-score is 0.433 (inactive) in assay [2], 0.797 (inactive) in assay [3], 0.495 (inactive) in [4] and 0.0212 (inactive) in assay [5].
As for `CCOC(=O)C=Cc1cc(F)ccc1O`, the composite z-score in assay [1] is 0.139; in assay [6], 0.761; in [7], 0.0705; with Torsin-1A (Homo sapiens) [8], 0.165; in the assay with Torsin-1A (Homo sapiens) [9] it was 0.448; in [10], -0.587. In addition, the z-score in [2] was -4.58 (inactive); in [3], -0.557 (inactive); in [4], 0.276 (inactive); in [5] it was -0.804 (inactive).
In the case of `NC(=O)[C@@H]1[C@H]2C(=O)O[C@H](c3ccccc3)[C@H](c3ccccc3)N2[C@H](c2ccc(OCCO)cc2)[C@@]12C(=O)Nc1ccc(C#CCCO)cc12`, the composite z-score is 0.257 in [1]; 0.958 in [6]; -0.0736 in assay [7]; 0.632 with Torsin-1A (Homo sapiens) [8]; -0.565 in the assay with Torsin-1A (Homo sapiens) [9]; 0.0995 in [10]. Also, the z-score was -0.952 (inactive) in assay [2], -0.807 (inactive) in assay [3], -0.0515 (inactive) in [4] and -0.195 (inactive) in [5].
Regarding `CN(C)CCCCCCNC(=O)[C@@H]1C[C@@H]2C(=O)N[C@@H](CCCCN)C(=O)N2[C@@H]1c1ccc(O)cc1`, the composite z-score in assay [1] was found to be 1.95; in assay [6], 2.97; in [7], 1.93; in the assay with Torsin-1A (Homo sapiens) [8], 3.46; in the assay with Torsin-1A (Homo sapiens) [9], 3.21; in [10] it was 1.88. Moreover, the z-score in [2] was -1.9 (inactive); in [3] it was -1.3 (inactive); in assay [4], -1.08 (inactive); in [5], -0.643 (inactive).
For the compound `CCCCCCCCCCC(O)C1C=CC2C(=O)N(c3ccccc3)C(=O)C2N1Nc1ccccc1F` (stereo not given), the composite z-score in assay [1] was -0.13; in assay [6] it was 0.282; in assay [7] it was 0.0074; in the assay with Torsin-1A (Homo sapiens) [8], -0.35; with Torsin-1A (Homo sapiens) [9], -0.524; in [10], -0.992. The z-score in assay [2] was 0.325 (inactive); in [3], -0.425 (inactive); in assay [4] it was -1.09 (inactive); in assay [5], 0.476 (inactive).
Turning to `COc1ccc(C#Cc2ccc3c(c2)[C@]2(C(=O)N3)[C@H](C(=O)N3CCCCCCC3)[C@H]3C(=O)O[C@H](c4ccccc4)[C@H](c4ccccc4)N3[C@@H]2c2ccc(O)cc2)cc1`, the composite z-score in [1] was 0.696; in assay [6] it was 0.627; in assay [7], 0.939; with Torsin-1A (Homo sapiens) [8] it was 0.589; in the assay with Torsin-1A (Homo sapiens) [9], 1.42; in [10] it was 1.6. Further, the z-score in assay [2] was -0.71 (inactive); in assay [3], -0.768 (inactive); in assay [4], 0.0653 (inactive); in [5] it was -0.202 (inactive).
As to `CO[C@H]1O[C@H](CO)[C@@H](OC(=O)CCc2ccccc2)[C@H](OC(=O)c2cc3ccccc3[nH]2)[C@H]1OC(=O)c1cc2ccccc2[nH]1`, the composite z-score in [1] was 0.156; in assay [6], -0.0944; in assay [7], 0.0391; in the assay with Torsin-1A (Homo sapiens) [8] it was 0.71; with Torsin-1A (Homo sapiens) [9], 0.913; in assay [10], 0.832. Also, the z-score in assay [2] is -5.71 (inactive); in [3] it was -1.99 (inactive); in [4] it was -1.28 (inactive); in assay [5], -1.2 (inactive).
Take `C=CCNC(=O)[C@@H]1[C@H]2C(=O)O[C@H](c3ccccc3)[C@H](c3ccccc3)N2[C@H](c2ccc(O)cc2)[C@@]12C(=O)N(C(=O)OCCOC)c1ccc(C#CCCO)cc12`: the composite z-score in [1] is 0.905; in assay [6], 0.945; in assay [7], 0.198; with Torsin-1A (Homo sapiens) [8], 0.463; with Torsin-1A (Homo sapiens) [9], 0.235; in assay [10], 2.07. Besides, the z-score in assay [2] was -0.2 (inactive); in [3], 0.171 (inactive); in assay [4], -0.337 (inactive); in assay [5], 0.243 (inactive).
As for `COc1ccc([Si](C)(C)[C@H]2[C@H](CCO)O[C@@]3(C(=O)N(Cc4ccc(N5C(=O)c6ccccc6Oc6ccccc65)cc4)c4ccccc43)[C@@H]2C)cc1`, the composite z-score is -0.154 in [1]; -0.446 in [6]; -0.0762 in assay [7]; -1.08 with Torsin-1A (Homo sapiens) [8]; -0.889 in the assay with Torsin-1A (Homo sapiens) [9]; 1.13 in assay [10]. For the same compound, the z-score in [2] is -5.43 (inactive); in [3], -1.75 (inactive); in assay [4] it was 0.222 (inactive); in assay [5] it was -0.986 (inactive).
Turning to `O=C1C2C=CC(C(O)c3cccc(O)c3)N(Nc3ccccc3)C2C(=O)N1c1ccccc1` (stereo not given), the composite z-score in assay [1] was -0.105; in assay [6], 0.318; in assay [7], -0.0645; in the assay with Torsin-1A (Homo sapiens) [8], -0.338; with Torsin-1A (Homo sapiens) [9], -0.283; in assay [10], -0.461. Besides, the z-score in assay [2] was -2.93 (inactive); in [3], -1.06 (inactive); in assay [4] it was -0.14 (inactive); in assay [5], 1.37 (inactive).
